# Pf growth 48h: P. falciparum growth inhibition at 48 hours (one generation); P. falciparum luciferase growth in erythrocytes, 48 h; Potency, µM (series often up to 28.7 µM), for the others: at the highest dose activity change, negative = inhibition, hits mostly inhibitors; hit rate 5.9% among 310,000; further: potency means the concentration at half of the fitted maximal effect
#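 Here the parasites carry a stable luciferase gene and grow inside erythrocytes in Albumax-based RPMI medium with compound for one erythrocytic cycle. Activity is scored as loss of luminescent signal.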
# HCV inhibitor: HCV inhibition | Huh7.5.1 HCVcc-Cre infection, luciferase reporter, 44 h | Potency, µM (doses to about 41.8 µM), without a hit: at the top dose activity change, negative = inhibition, actives largely listed as inhibitors | hit rate 3.4% among 340,000 | AID 651820; further: potency means the concentration at half of the fitted maximal effect
#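 Cells (1,000/well) were plated 4 h before compound, then infected with HCVcc-Cre virus (~0.5 moi). After 44 h further culture, infection was read as luciferase luminescence following a 15 min substrate incubation at room temperature.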
# Pf growth 96h: inhibits malaria parasite growth, 96 h; P. falciparum luciferase reporter growth, 96 h; Potency, µM (titrated, usually from 28.7 µM), for the others: at the highest dose activity change, negative = inhibition, usual class: inhibitors; hit rate 6.9% among 320,000; further: potency means the concentration at half of the fitted maximal effect
#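 Plates of compound plus infected erythrocytes (2% hematocrit, 0.05% parasitemia final) incubate 96 hours, 37 C, 5% CO2. Detection reagent added; reduced luminescence from the parasites' luciferase reporter flags inhibition.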
# HCMV antiviral: inhibitors of human cytomegalovirus. HFF cells, HCMV-luciferase reporter, 72 h; active compounds read low. activity change, negative = inhibition, % at 57.5 µM. hit rate 4.5% among 410,000; in the data active means activity change below about -60%; inconclusive means no clear call, values can overlap the other calls; inactive means above about -39%
#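 Luciferase read-out from HCMV-luciferase-infected HFFs (MOI 1 PFU/cell) 72 h post infection at 37C; compounds added after 16 h cell attachment; activity normalized between buffer-only basal and Salinomycin (10uM) inhibitor controls.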
# * hit, by the source's call; i = inactive; ? = inconclusive; · = no result shown; [ ] = another dose, or the depositor's remark. Hits are enriched below; roughly 13% of the tested compounds scored in any of these assays. Unless noted, the call rests on the fitted dose curve; in most records, active means well fitted inhibition curve with a large enough effect; inconclusive means small, poorly fitted or top-dose-only effect, or another doubt; inactive means no such curve, though single readings can be large or run the other way. On the % scale 0 is the no-effect control and ±100 the full control effect.
SMILES,Pf growth 48h,HCV inhibitor,Pf growth 96h,HCMV antiviral
CCOC(=O)c1c(CN2CCOCC2)n(-c2ccccc2)c2cc(Br)c(O)c(CN(C)C)c12,13µM*,?,2.6µM*,-16
Cc1ccccc1C(=O)OCc1cc(=O)n2nc(-c3cccs3)sc2n1,·,·,·,12
CC(C)N(C(=O)Cn1cc(S(=O)(=O)CC(=O)Nc2ccccc2)c2ccccc21)C(C)C,?,7%,8.3µM*,-8
O=C(Nc1cc(Sc2nc3ccccc3s2)cc([N+](=O)[O-])c1)c1ccccc1F,?,10µM*,?,1
c1ccc(-c2nc(N3CCN(c4ccccc4)CC3)nc(-n3ccnc3)n2)cc1,4.1µM*,?,?,-9
CCCCn1nnnc1C1(C)CCC(=O)N1CC1CCCCC1 (configuration not stated),·,·,·,-3
O=C(Nc1ccccc1)c1ccc2c(c1)CCN2S(=O)(=O)c1ccccc1,3.7µM*,?,92%,10
O=C(NCCCN1CCOCC1)/C(=C/c1ccc(-c2cccc([N+](=O)[O-])c2)o1)NC(=O)c1ccccc1,·,·,·,18
CNC(=O)CSc1nc2c(c(=O)n(C)c(=O)n2C)n1Cc1ccc(C)cc1,-4%,0.63µM*,19%,63
CCCCNC(=O)c1nc2ccccc2nc1-c1cccc(Br)c1,·,·,·,-2
Cc1cc2cc3c(cc2nc1SCC(=O)O)OCCO3,22%,13%,?,-35
CCc1noc(N)c1C(=O)Nc1ccc(F)c(Cl)c1,0%,10%,63%,71
C=CCOC(=O)C1=C(C)OC(N)=C(C#N)C1c1ccc2c(c1)OCO2 (configuration not stated),-27%,2%,10µM*,18
CCC(C)OC(=O)/C(C#N)=C\c1ccc(-c2cccc(C(F)(F)F)c2)o1 (configuration not stated),·,·,·,10
CN(CC(=O)Nc1cccc(F)c1)CC(=O)Nc1cccc(S(=O)(=O)N(C)c2ccccc2)c1,·,?,·,67
COc1ccc(CNC(=O)CSc2ncc(S(=O)(=O)c3ccc(C)c(Cl)c3)c(=O)[nH]2)cc1,·,·,·,8
CCOC(=O)c1cnc2cc(C(F)(F)F)ccc2c1Nc1cc(C)ccc1OC,·,·,·,15
CC(=O)NS(=O)(=O)c1ccc(N=c2ssc3c2-c2cc(C)c(C)cc2NC3(C)C)cc1,-27%,?,?,-39
Cc1cccc(NC(=O)CSc2nnc3scc(-c4ccccc4)n23)c1,·,·,·,-17
CC(C)C[C@H](NC(=O)OC(C)(C)C)c1nnc(SCc2ccccc2)o1,8.3µM*,-20%,·,32
Nc1c2c3c(sc2nc(=O)n1N)CCCC3,8%,3%,6.6µM*,1
CCN(CC)CCn1c2c(c(SCC(=O)Nc3ccc4c(c3)OCCO4)nc1=O)CCCC2,?,0%,2.9µM*,-15
O=[N+]([O-])c1cc(-c2nc(-c3ccccc3)no2)ccc1N1CCCCC1,·,·,·,-88*
COc1ccc(CNc2ncnc3onc(-c4ccc(F)cc4)c23)cc1,·,·,·,-14
O=C(c1ccc(Cl)c(S(=O)(=O)N2CCOCC2)c1)N1CCN(c2ccccn2)CC1,12µM*,-13%,12µM*,-22
SMILES,Pf growth 48h,HCV inhibitor,Pf growth 96h,HCMV antiviral
CCCCNC(=O)C1c2cc(OC)c(OC)cc2C(=O)N(C)C1c1cccs1 (configuration not stated),-6%,0%,2.1µM*,-12
CCOc1ccc(CCN2C(=S)N([C@@H](CC(C)C)CN3CCC[C@@H]3CN3C(=S)NC[C@@H]3CC(C)C)C[C@@H]2Cc2ccc(O)cc2)cc1,·,·,·,-98*
O=C1C=C(NC2CCCCC2)CCC1,13µM*,31%,13µM*,-3
Cc1nc2ccccn2c(=O)c1NC(=O)c1ccc(C(F)(F)F)cc1,·,·,·,35
CCN(c1ccc(OC)cc1)S(=O)(=O)c1cc(-c2cc(C)no2)ccc1OC,?,?,?,0
COC(=O)CNC(c1ccccc1)c1cc(Br)ccc1NC(=O)c1ccccc1 (configuration not stated),·,·,·,-17
O=C(Nc1sc2c(c1C(=O)NCc1ccco1)CCCC2)c1cc(=O)c2cc(Cl)ccc2o1,·,·,·,-6
NS(=O)(=O)c1ccc(CCNC(=O)c2ccccc2Cc2ccccc2)cc1,-1%,4%,?,-61*
CN(C)CCCNc1cc(-c2ccccc2)nc2cc(-c3cccc(F)c3)nn12,?,?,-14%,33
COc1ccc(-c2cc(C(F)F)n3ncc(C(=O)Nc4cc(C)on4)c3n2)cc1,4.1µM*,0%,15%,6
CN(Cc1ccccc1Cl)C(=O)c1cc2ccccc2o1,21%,10%,22%,23
Cc1nc2sc3c(c2c(=O)o1)CCCC3,22%,12%,2.1µM*,8
CCC[C@H]1[C@@H](NS(=O)(=O)c2cccs2)CC[C@@]23CCCN2C(=O)CCC[C@@H]13,·,·,·,-5
CC(Oc1ccccc1Cl)C(=O)Nc1ccc(S(=O)(=O)N2CCCC2)cc1 (configuration not stated),13µM*,?,24%,-8
CCOc1ccc(NC(=O)C(=O)NCCc2sc(-c3ccc(C)cc3)nc2C)cc1,·,·,·,29
CCc1ccc(NC(=O)CSc2nc3c([nH]c4ccccc43)c(=O)n2-c2ccc(C)cc2)cc1,·,·,·,-96*
CCC1C(C#N)=C(SCC(N)=O)NC2=C1C(=O)CC(C)(C)C2 (configuration not stated),8%,-3%,-2%,20
COc1cc(OC)c2ccc(=O)oc2c1C(CCN1CCCC1)c1ccc(N(C)C)cc1 (configuration not stated),?,-24%,?,-18
CCOC(=O)c1ccc2ncc3c(-c4ccccc4)nn(-c4ccc(F)c(Cl)c4)c3c2c1,·,·,·,1
Cc1cc(C)cc(NC(=O)c2cc(S(=O)(=O)N3CCOCC3)cn2C)c1,·,·,·,24
CCCSc1cc(N2CCN(C)CC2)nc(-c2ccc(OC)cc2)n1,0%,14µM*,·,-35
O=C(CSc1nnc(NC(=O)c2ccccc2C(=O)O)s1)Nc1ccccc1Cl,-27%,22%,13µM*,-20
C[C@@H](C(=O)NCCc1ccccc1F)N1C(=O)N2CCc3c([nH]c4ccccc34)[C@@]2(C)C1=O,-30%,6.3µM*,?,5
CCOC(=O)C1=C(CSc2nc3c(cc2C#N)CN(C)CC3)OC(N)=C(C#N)C1c1ccc(F)cc1 (configuration not stated),·,10µM*,?,-1
Cc1cc(NC(=O)CSc2nc3cc(C(=O)NCCCOC(C)C)ccc3c(=O)n2Cc2ccco2)no1,?,7.1µM*,?,-84*
CCOc1ccccc1Nc1cc(C)nc2ccc(C)cc12,·,6.3µM*,·,?
Cc1cccc(C)c1NC(=O)CN1CCC(Cc2ccccc2)CC1,·,·,·,-12
COc1ccccc1OCCNC(=O)c1ccco1,36%,16%,68%,17
CC1(C)CC(=O)C2=C(C1)N(c1ccc(F)cc1)C(=O)CC2c1ccsc1 (configuration not stated),·,2%,3.3µM*,-34
